Source: the supplement of paper PMC10849652
About 8,800 targets were measured; listed, in parts, are those with a hit and a random draw of the rest. About 0.5% of all pairs of compound and target were hits. A number with no mark means an inactive call.

Tests used:
Assay in all cases: log2 fold change, soluble protein after heating vs DMSO (PISA); higher = thermal stabilisation; K562 lysate, 10 uM; active = over 0.2 and 3.5 SD of the protein, either way, in both replicates (recomputed)
ibrutinib = compound: C=CC(=O)N1CCC[C@@H](n2nc(-c3ccc(Oc4ccccc4)cc3)c3c(N)ncnc32)C1 [ibrutinib]
Outline: (§1)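 Quantification was by TMTpro 16plex LC-MS/MS with equalised channel sums, applied to the supernatant after 21,000xg for 90 min. Samples were crude K562 extract at 1 mg/mL protein in PBS pH 7.4 with 1 mM MgCl2, treated with 10 μM compound for 30 min, heated for 3 min across 48°C-58°C, pooled and brought to 0.5% NP-40 at 4°C. Values are log-two fold changes in thermal stability relative to solvent controls, from duplicates.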

[1] = compound: CC(=O)c1cnc2ccc(-c3cc(Cl)c(O)c(Cl)c3)nc2c1N[C@H]1CC[C@H](CN(C)C)CC1
Outline: as §1

ralimetinib = compound: CC(C)(C)Cn1c(N)nc2ccc(-c3[nH]c(C(C)(C)C)nc3-c3ccc(F)cc3)nc21 [ralimetinib]
Outline: as §1

[2] = compound: CC(C)(O)CC(=O)NCCn1ccc2ncnc(Nc3ccc(Oc4cccc(C(F)(F)F)c4)c(Cl)c3)c21
Outline: as §1

[3] = compound: CC(C)C1=C2N=C(C=C(N2N=C1)NCC3=CC=CC=C3)NCCCCCCN
Outline: as §1

[4] = compound: CC1=C(C(CC(=O)N1)C2=CC=C(C=C2)C(F)(F)F)C(=O)NC3=C(C=C4C(=C3)C=NN4)F
Outline: as §1

[5] = compound: CC1=C(C2=C(C=C1)C(=O)C3=CC=CC=C3N2CCCN)C
Outline: as §1

[6] = compound: CC1=C(C=C(C=C1)NC(=O)C2=CC(=CC=C2)C(C)(C)C#N)NC3=CC4=C(C=C3)N=CN(C4=O)C
Outline: as §1

[7] = compound: CC1=C(C=C(C=C1)NC(=O)C2=CC(=CC=C2)N(C)C)NC(=O)C3=CC=C(C=C3)O
Outline: as §1

[8] = compound: CC1=CC=C(C=C1)SC2=C3C=C(SC3=CN=C2)C(=O)N
Outline: as §1

vemurafenib = compound: CCCS(=O)(=O)Nc1ccc(F)c(C(=O)c2c[nH]c3ncc(-c4ccc(Cl)cc4)cc23)c1F [vemurafenib]
Outline: as §1

[9] = compound: CCCS(=O)(=O)Nc1ccc(F)c(C(=O)c2c[nH]c3ncc(Cl)cc23)c1F
Outline: as §1

barasertib = compound: CCN(CCCOc1ccc2c(Nc3cc(CC(=O)Nc4cccc(F)c4)[nH]n3)ncnc2c1)CCOP(=O)(O)O [barasertib]
Outline: as §1

[10] = compound: CC[C@@H]1C(=O)N(C)c2cnc(Nc3ccc(C(=O)NC4CCN(C)CC4)cc3OC)nc2N1C1CCCC1
Outline: as §1

volasertib = compound: CC[C@@H]1C(=O)N(C)c2cnc(Nc3ccc(C(=O)N[C@H]4CC[C@H](N5CCN(CC6CC6)CC5)CC4)cc3OC)nc2N1C(C)C [volasertib]
Outline: as §1

[11] = compound: CCn1c(C(=O)N(C2CC2)C2CC2)cc2c3c(ncn3C)c(Nc3cc(C)n(C)n3)nc21
Outline: as §1

[12] = compound: CCn1cc(-c2ccnc3[nH]c(-c4cccc(CN(C)C)c4)cc23)c(-c2ccc(NC(=O)N(C)C)cc2)n1
Outline: as §1

[13] = compound: CN1CCC(CNc2ccc3ncc(-c4cccc(OC(F)(F)F)c4)n3n2)CC1
Outline: as §1

saracatinib = compound: CN1CCN(CCOc2cc(OC3CCOCC3)c3c(Nc4c(Cl)ccc5c4OCO5)ncnc3c2)CC1 [saracatinib]
Outline: as §1

sotrastaurin = compound: CN1CCN(c2nc(C3=C(c4c[nH]c5ccccc45)C(=O)NC3=O)c3ccccc3n2)CC1 [sotrastaurin]
Outline: as §1

Chain of UniProt O15120 (O15120 whole entry, looked up): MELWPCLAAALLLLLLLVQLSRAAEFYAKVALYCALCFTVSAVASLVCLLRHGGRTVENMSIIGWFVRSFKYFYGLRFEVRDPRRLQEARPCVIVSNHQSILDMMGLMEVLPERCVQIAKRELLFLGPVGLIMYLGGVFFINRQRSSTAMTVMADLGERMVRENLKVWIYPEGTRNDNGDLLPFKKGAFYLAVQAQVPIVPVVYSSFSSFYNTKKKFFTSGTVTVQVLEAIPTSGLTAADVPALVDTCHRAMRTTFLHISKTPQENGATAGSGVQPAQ
Chain of UniProt P00519 (P00519 whole entry, looked up): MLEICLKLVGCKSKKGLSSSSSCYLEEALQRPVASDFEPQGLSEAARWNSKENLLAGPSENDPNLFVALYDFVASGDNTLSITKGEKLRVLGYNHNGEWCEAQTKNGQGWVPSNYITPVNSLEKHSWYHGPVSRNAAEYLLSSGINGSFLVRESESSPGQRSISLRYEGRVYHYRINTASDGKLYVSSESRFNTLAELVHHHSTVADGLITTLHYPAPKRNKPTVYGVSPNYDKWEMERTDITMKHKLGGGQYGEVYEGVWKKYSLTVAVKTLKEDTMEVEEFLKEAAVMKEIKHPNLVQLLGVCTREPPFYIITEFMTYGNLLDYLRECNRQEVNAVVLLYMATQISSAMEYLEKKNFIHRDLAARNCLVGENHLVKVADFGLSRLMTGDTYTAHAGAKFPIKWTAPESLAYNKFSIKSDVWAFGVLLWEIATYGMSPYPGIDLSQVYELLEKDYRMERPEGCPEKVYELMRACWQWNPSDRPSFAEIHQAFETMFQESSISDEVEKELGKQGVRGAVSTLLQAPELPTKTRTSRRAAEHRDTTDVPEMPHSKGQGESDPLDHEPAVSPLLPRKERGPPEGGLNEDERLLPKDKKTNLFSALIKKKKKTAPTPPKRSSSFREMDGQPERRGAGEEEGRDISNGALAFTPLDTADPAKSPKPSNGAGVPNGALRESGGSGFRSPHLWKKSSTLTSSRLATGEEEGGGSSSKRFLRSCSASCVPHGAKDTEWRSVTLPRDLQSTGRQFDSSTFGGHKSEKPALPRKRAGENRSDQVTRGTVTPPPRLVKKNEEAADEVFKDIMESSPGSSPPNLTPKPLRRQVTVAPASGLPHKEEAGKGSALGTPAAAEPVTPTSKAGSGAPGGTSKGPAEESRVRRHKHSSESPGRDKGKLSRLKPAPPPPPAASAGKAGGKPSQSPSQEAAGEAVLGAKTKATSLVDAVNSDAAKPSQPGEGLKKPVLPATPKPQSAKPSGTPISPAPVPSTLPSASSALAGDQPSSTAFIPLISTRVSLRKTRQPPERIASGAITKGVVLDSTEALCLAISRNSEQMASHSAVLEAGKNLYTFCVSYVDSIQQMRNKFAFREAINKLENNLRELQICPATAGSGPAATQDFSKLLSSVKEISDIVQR
Chain of UniProt Q02252 (Q02252 whole entry, looked up): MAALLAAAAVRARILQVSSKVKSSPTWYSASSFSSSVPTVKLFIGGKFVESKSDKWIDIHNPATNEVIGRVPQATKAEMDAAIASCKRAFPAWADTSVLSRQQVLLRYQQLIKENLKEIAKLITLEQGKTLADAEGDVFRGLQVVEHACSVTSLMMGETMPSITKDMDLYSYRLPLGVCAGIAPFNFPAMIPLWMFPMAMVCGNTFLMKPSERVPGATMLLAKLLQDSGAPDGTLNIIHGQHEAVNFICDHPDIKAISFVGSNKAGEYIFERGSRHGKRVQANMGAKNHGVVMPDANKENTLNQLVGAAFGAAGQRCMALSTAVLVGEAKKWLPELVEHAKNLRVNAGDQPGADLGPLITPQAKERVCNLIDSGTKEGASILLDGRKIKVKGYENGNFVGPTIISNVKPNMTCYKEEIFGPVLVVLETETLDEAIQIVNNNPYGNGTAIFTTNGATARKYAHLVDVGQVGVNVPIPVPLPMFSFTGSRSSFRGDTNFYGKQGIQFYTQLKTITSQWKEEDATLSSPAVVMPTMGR
Chain of UniProt Q9UPW5 (Q9UPW5 whole entry, looked up): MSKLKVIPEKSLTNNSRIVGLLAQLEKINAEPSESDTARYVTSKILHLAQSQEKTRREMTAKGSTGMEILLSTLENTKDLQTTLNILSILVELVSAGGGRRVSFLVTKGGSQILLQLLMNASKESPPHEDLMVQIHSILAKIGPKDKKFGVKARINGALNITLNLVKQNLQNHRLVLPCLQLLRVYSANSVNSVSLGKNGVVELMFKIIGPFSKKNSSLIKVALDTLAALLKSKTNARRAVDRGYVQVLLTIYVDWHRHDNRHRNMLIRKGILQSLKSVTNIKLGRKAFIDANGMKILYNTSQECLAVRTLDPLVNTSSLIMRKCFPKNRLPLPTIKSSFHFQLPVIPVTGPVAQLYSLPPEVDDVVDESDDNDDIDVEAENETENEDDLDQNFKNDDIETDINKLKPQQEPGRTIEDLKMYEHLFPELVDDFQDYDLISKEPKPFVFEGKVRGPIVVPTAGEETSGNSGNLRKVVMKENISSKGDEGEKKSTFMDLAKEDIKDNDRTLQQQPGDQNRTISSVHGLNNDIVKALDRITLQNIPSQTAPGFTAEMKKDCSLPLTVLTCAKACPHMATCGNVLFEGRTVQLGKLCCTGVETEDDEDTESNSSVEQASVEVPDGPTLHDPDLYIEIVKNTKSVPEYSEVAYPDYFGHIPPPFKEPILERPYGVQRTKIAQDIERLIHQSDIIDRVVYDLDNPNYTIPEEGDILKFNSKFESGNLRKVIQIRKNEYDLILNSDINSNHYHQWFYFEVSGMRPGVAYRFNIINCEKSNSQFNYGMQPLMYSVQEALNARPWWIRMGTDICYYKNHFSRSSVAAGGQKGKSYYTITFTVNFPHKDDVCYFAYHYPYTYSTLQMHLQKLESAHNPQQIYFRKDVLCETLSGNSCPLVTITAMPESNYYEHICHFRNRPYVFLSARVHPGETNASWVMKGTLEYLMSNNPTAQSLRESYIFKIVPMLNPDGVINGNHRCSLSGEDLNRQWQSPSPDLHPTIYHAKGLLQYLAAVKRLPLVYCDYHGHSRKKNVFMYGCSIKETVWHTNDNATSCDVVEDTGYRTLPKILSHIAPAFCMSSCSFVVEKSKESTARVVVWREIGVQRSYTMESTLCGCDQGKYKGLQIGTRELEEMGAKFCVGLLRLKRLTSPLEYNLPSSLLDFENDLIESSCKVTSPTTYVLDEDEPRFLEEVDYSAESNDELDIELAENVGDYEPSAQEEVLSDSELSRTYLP
Chain of UniProt P53396 (P53396 whole entry, looked up): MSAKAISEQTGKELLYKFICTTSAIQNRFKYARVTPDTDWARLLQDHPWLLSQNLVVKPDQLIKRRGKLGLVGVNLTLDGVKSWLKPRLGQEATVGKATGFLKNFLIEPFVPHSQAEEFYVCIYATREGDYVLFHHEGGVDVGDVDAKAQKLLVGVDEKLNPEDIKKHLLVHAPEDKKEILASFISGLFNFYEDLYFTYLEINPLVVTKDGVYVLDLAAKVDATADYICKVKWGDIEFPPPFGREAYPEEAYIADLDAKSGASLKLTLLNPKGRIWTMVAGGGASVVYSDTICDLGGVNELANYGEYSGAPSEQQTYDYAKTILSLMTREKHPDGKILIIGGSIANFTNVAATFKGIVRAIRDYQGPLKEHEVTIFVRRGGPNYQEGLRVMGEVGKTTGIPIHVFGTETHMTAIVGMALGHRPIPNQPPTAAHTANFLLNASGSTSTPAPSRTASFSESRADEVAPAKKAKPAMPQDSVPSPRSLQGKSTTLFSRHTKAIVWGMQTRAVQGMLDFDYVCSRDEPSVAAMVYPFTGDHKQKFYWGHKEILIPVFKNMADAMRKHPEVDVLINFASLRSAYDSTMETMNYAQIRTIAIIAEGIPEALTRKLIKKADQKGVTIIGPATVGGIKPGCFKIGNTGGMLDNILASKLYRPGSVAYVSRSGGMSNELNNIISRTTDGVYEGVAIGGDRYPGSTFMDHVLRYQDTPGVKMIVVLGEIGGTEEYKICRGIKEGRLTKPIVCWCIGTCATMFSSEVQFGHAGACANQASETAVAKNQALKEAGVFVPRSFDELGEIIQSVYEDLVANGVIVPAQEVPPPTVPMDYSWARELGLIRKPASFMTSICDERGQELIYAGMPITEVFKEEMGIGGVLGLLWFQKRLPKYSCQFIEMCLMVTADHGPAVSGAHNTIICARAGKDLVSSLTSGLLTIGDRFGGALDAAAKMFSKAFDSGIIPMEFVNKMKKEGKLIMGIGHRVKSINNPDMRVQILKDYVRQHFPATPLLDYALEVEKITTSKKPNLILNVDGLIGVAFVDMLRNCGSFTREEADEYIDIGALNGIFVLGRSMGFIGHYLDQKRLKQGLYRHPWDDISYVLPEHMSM
Chain of UniProt Q9UG63 (Q9UG63 whole entry, looked up): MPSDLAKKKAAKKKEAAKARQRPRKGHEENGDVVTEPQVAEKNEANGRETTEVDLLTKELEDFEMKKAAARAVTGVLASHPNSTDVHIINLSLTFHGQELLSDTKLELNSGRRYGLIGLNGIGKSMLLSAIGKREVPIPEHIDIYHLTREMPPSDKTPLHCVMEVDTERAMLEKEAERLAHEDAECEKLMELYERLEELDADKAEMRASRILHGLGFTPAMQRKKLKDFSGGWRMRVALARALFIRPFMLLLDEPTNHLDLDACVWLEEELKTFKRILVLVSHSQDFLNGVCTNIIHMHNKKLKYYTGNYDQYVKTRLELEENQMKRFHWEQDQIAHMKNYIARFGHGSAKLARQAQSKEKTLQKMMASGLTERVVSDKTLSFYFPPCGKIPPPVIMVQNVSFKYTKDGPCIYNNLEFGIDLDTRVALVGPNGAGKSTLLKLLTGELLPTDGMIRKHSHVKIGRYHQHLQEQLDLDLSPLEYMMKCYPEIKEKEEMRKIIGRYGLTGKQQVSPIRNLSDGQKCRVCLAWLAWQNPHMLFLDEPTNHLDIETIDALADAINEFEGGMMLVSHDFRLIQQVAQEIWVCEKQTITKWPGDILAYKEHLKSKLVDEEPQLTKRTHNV
Chain of UniProt P14621 (P14621 whole entry, looked up): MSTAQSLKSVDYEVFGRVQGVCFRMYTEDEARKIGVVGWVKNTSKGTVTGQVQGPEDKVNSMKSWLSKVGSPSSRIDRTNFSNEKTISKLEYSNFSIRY

Row | Target | log2 fold change (ibrutinib) | log2 fold change [1] | log2 fold change (ralimetinib) | log2 fold change [2] | log2 fold change [3] | log2 fold change [4] | log2 fold change [5] | log2 fold change [6] | log2 fold change [7] | log2 fold change [8] | log2 fold change (vemurafenib) | log2 fold change [9] | log2 fold change (barasertib) | log2 fold change [10] | log2 fold change (volasertib) | log2 fold change [11] | log2 fold change [12] | log2 fold change [13] | log2 fold change (saracatinib) | log2 fold change (sotrastaurin)
1 | ADRM1 (UniProt Q16186) | 0.005 | -0.009 | 0.027 | -0.007 | 0.026 | -0.028 | -0.011 | 0.019 | 0.012 | -0.01 | -0.01 | 0.033 | 0.031 | -0.026 | -0.036 | 0.008 | -0.024 | -0.027 | 0 | 0.002
2 | ARAP1 (UniProt Q96P48) | -0.01 | 0.002 | 0.016 | 0.028 | 0.003 | 0.02 | -0.01 | 0.005 | 0.057 | 0.006 | -0.014 | 0.006 | 0.013 | -0.034 | -0.085 | 0.029 | -0.076 | 0.015 | -0.001 | 0.006
3 | ALDH6A1 (UniProt Q02252) | 0.128 | -0.006 | -0.064 | -0.043 | 0.008 | -0.088 | -0.191 | 0.025 | -0.066 | -0.02 | 0.055 | 0.027 | 0.043 | -0.009 | -0.025 | 0.015 | -0.111 | 0.022 | -0.324 (active) | -0.082
4 | ABCF2 isoform 2 (UniProt Q9UG63) | -0.012 | 0.013 | 0.059 | 0.003 | 0.01 | 0.007 | -0.008 | -0.013 | 0.021 | 0.012 | 0.017 | 0.002 | -0.014 | -0.072 | -0.045 | 0.026 | -0.008 | -0.026 | 0 | 0.036
5 | ABL1 isoform 2 (UniProt P00519) | 0.157 | 0.077 | 0.019 | 0.024 | -0.017 | -0.014 | -0.01 | 0.048 | 0.011 | -0.043 | 0.05 | 0.125 | 0.031 | -0.03 | -0.012 | -0.048 | 0.156 | -0.097 | – | -0.012
6 | ABHD12 isoform 2 (UniProt Q8N2K0) | -0.039 | -0.03 | 0.043 | -0.014 | 0.05 | 0.052 | 0.021 | 0.022 | -0.05 | 0.033 | -0.049 | 0.077 | -0.015 | 0.034 | 0.006 | -0.055 | 0.119 | -0.111 | -0.039 | 0.018
7 | ADK (UniProt P55263) | -0.028 | 0.107 | 0.313 | -0.027 | -0.05 | -0.073 | -0.059 | -0.007 | -0.008 | -0.005 | -0.052 | -0.036 | -0.054 | 0.458 (active) | 0.437 (active) | -0.027 | 0.044 | 0.155 | 0.043 | 0.343
8 | ACLY (UniProt P53396) | -0.002 | 0.003 | 0.001 | -0.011 | 0.02 | -0.02 | 0.014 | -0.014 | -0.012 | 0.054 | 0.017 | 0.01 | -0.003 | -0.035 | -0.031 | -0.003 | -0.049 | 0.026 | -0.007 | 0.016
9 | AGTPBP1 (UniProt Q9UPW5) | -0.255 | 0.001 | 0.013 | -0.058 | 0.008 | -0.026 | 0.051 | 0.077 | 0.005 | 0.012 | 0.151 | 0.075 | -0.223 | 0.036 | -0.089 | -0.013 | 0.013 | -0.409 (active) | 0.108 | -0.126
10 | ABHD16A (UniProt O95870) | -0.01 | 0.004 | 0.029 | 0.018 | 0.027 | -0.022 | 0.03 | -0.031 | -0.077 | -0.011 | 0.074 | 0.012 | 0.026 | 0.141 | 0.002 | -0.059 | -0.001 | 0.019 | 0.021 | 0.051
11 | ANKRD10 (UniProt Q9NXR5) | -0.076 | -0.172 | 0.005 | 0.042 | -0.023 | 0.046 | 0.004 | -0.008 | 0.046 | -0.085 | 0.056 | -0.035 | 0.137 | – | 0.1 | 0.115 | -0.19 | -0.022 | 0.017 | 0.01
12 | ABHD13 (UniProt Q7L211) | 0.041 | -0.017 | – | – | – | -0.028 | 0.196 | 0.03 | – | 0.003 | 0.069 | -0.016 | 0.102 | -0.107 | 0.06 | – | -0.543 (active) | 0.077 | 0.179 | -0.031
13 | ALDH18A1 isoform 2 (UniProt P54886) | – | – | -0.308 | -0.245 | – | – | -0.378 | 0.03 | 0.19 | – | 0.308 | – | – | – | – | 0.043 | – | – | 0.13 | 0.121
14 | ANXA13 isoform 2 (UniProt P27216) | 0.051 | 0.092 | 0.022 | 0.169 | -0.057 | -0.034 | 0.062 | 0.053 | -0.001 | 0.06 | -0.129 | -0.071 | 0.091 | – | -0.035 | 0.131 | -0.179 | 0.106 | 0.004 | -0.001
15 | ACTG1 (UniProt K7EM38) | – | -0.044 | – | – | – | – | – | – | – | 0.152 | – | -0.259 | – | -0.208 | -0.124 | – | – | – | – | –
16 | ANKRD30A (UniProt Q9BXX3) | -0.01 | 0.77 | 0.014 | 0.088 | – | 0.007 | 0.038 | -0.088 | 0.077 | -0.177 | – | 0.111 | 0.087 | -0.102 | -0.08 | 0.152 | 0.262 | 0.891 | 0.072 | 0.032
17 | ABCC5 (UniProt O15440) | -0.109 | 0.012 | -0.216 | -0.145 | -0.015 | – | -0.094 | 0.019 | 0.187 | -0.019 | -0.603 (active) | -0.001 | -0.034 | -0.067 | -0.136 | 0.145 | -0.137 | -0.022 | 0.013 | 0.018
18 | AGPAT2 (UniProt O15120) | – | – | 0.1 | -0.071 | 0.046 | 0.03 | – | -0.064 | 0.013 | – | 0.33 (active) | – | – | 0.108 | – | 0.002 | -0.034 | 0.023 | – | 0
19 | ADK, A0A5F9ZH76 | 0.168 | 0.005 | – | – | – | -0.156 | – | – | – | 0 | – | -0.174 | -0.019 | – | 0.167 | – | – | – | – | –
20 | ANKRD44 isoform 2 (UniProt Q8N8A2) | -0.131 | 0.067 | – | – | -0.026 | 0.075 | – | – | – | -0.029 | 0.056 | 0.019 | 0.058 | -0.308 | 0.054 | – | -1.9 (active) | 0.616 | – | –
21 | AIF1L (UniProt Q9BQI0) | 0.169 | 0.032 | 0.029 | -0.003 | -0.105 | -0.012 | 0.159 | -0.014 | -0.005 | -0.013 | – | 0.049 | 0.009 | -0.101 | -0.086 | 0.091 | 0.153 | -0.117 | 0.13 | 0.115
22 | ACLY isoform 2 (UniProt P53396) | -0.015 | 0.028 | -0.022 | 0.07 | – | 0.008 | – | 0.018 | -0.008 | -0.01 | 0.035 | 0 | -0.088 | 0.045 | -0.033 | -0.187 | -0.485 (active) | 0.43 | – | 0.02
23 | ACYP2 (UniProt P14621) | 0.086 | 0.004 | 0.026 | -0.018 | 0.044 | 0.047 | – | -0.036 | 0.025 | 0.04 | -0.245 | -0.023 | 0.04 | – | 0.011 | -0.007 | 0.189 | -0.036 | – | -0.019
24 | ANKRD40 (UniProt Q6AI12) | 0.008 | – | 0.062 | 0.05 | 0.051 | 0.027 | -0.231 | 0.075 | 0.087 | – | 0.501 | – | -0.091 | -0.118 | – | -0.066 | 0.094 | -0.075 | -0.101 | 0.012
